ELG1 DNA repair = inhibitors of ELG1-dependent DNA repair in HEK293T cells; 330,000 compounds, 2.3% hits; HEK293T ELG1-luciferase reporter, luminescence, 16 h; DNA damage induced by 5-fluorouridine; Potency, µM (titrated, usually from 46.1 µM), for inactives: top-dose activity change, negative = inhibition, usual class: inhibitors; AID 504467; note: potency is the fitted concentration of half-maximal effect; nearly all actives have a fitted effect of over 55% in size
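Step one: seed 2,000 cells per well. Step two: pin-transfer compound or DMSO alongside 5-fluorouridine. Step three: incubate 16 hr, 37 °C, 5% CO2. Step four: add ONE-Glo, wait 30 min, read luminescence.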
DT40 TDP1 no CPT = qHTS for Inhibitors of human tyrosyl-DNA phosphodiesterase 1 (TDP1): qHTS in cells in absence of CPT; DT40 Tdp1-/- hTDP1 cells, no CPT, ATP luminescence, 48 h; Potency, µM (doses to about 46.2 µM), for the others: top-dose activity change, negative = growth inhibition, most hits filed as inhibitors; 420,000 compounds, 15% hits; note: potency is the fitted concentration of half-maximal effect; nearly all actives have a fitted effect of over 55% in size
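Seeded 400 DT40-hTDP1 cells/well (vehicle DMSO, no 20 nM CPT); pinned compounds; ≥48 hr at 37 °C; CellTiter-Glo luminescence as viability measure.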
HT1080NT lethal = kills 2HG-producing HT-1080-NT fibrosarcoma cells; 360,000 compounds, 1.6% hits; Potency, µM (highest dose often 46.1 µM), without a hit: top-dose activity, negative = less viability, most hits filed as cytotoxic; HT-1080-NT fibrosarcoma viability, CellTiter-Glo ATP luminescence, 48 h;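 note: NT is the 2HG producing partner of a matched IDH1 knockdown line; potency is the fitted concentration of half-maximal effect; 0% = DMSO-treated cells and -100% = media-only wells without cells; nearly all actives have a fitted effect of over 55% in size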
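HT-1080-NT fibrosarcoma cells (2HG-overproducing), 750 cells/well in RPMI with 5% FBS, dosed after 2 h and incubated 48 h at 37C. CellTiter-Glo luminescence normalized to DMSO and no-cell wells; concentration-response curves fitted and classed.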
HT1080 IDH1KD tx = toxicity to HT-1080 IDH1 knockdown cells (counter line) | HT-1080 IDH1 knockdown viability, ATP luminescence, 48 h | AID 686971 | 360,000 compounds, 2% hits | Potency, µM (series often up to 46.1 µM), for the others: at the highest dose activity, negative = toxicity, hits mostly cytotoxic;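 note: potency is the fitted concentration of half-maximal effect; 0% = DMSO wells and -100% = cell-free medium wells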
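Using the IDH1-knockdown HT-1080 line run in the same batch and compound series as the NT line, viability after 48 h at 37 °C was determined by CellTiter-Glo luminescence and expressed as % activity.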
TDP1 cell CPT = growth inhibition of DT40 Tdp1-/-;hTDP1 cells with camptothecin (screen for TDP1 inhibitors). 420,000 compounds, 12% hits. chicken DT40 Tdp1-/-;hTDP1 cells + 20 nM CPT, ATP luminescence, 48 h. Potency, µM (titrated, usually from 46.2 µM), for inactives: at the top dose activity change, negative = growth inhibition, hits mostly inhibitors; note: potency is the fitted concentration of half-maximal effect; nearly all actives have a fitted effect of over 55% in size
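Cell growth measured by CellTiter-Glo luminescence after a minimum 48 h, 37 C compound exposure with 20 nM CPT in Tdp1-knockout DT40 cells stably expressing hTDP1, seeded 400/well; qHTS titration format.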
IL1B secr inh = blocks inflammasome-driven IL-1 beta release; THP-1 LPS/ATP IL-1B secretion, AlphaLISA, 16 h; active compounds read low; activity change, % at 57.5 µM; 360,000 compounds, 4.7% hits; AID 743279; in the data active = activity change below about -50%; inconclusive = mostly about -30% to -49%
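THP-1 cells pretreated 1 hr with compounds (up to 57.5 uM final), then stimulated with LPS (250 ng/mL final) plus ATP (1.25 mM final); secreted IL-1B measured by AlphaLISA after 16 hr, decreased signal indicating inhibition.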
* hit, by the source's call; [ ] = dose if it differs, or a comment. An excerpt weighted towards active compounds, which were near 19% of everything screened. Unless noted, calls come from the whole dose curve; as a rule, active = well fitted curve in the direction sought with a large enough effect; inconclusive = small, poorly fitted or top-dose-only effect, or another doubt; inactive = no such curve, though single readings can be large; an effect the other way counts as inactive or inconclusive. Unless noted, % is set by controls: 0 for no effect and ±100 for the full control effect.

CCc1c(C)sc(NC(=O)Cc2ccccc2OC)c1C(=O)N1CCOCC1 was read as ELG1 DNA repair 10%, DT40 TDP1 no CPT 5%, HT1080NT lethal 5%, HT1080 IDH1KD tx 12%, TDP1 cell CPT -4% and IL1B secr inh -5.
Screening Cc1onc(-c2c(Cl)cccc2Cl)c1C(=O)NC1CCCCC1 returned ELG1 DNA repair -11%, DT40 TDP1 no CPT 9.2µM*, HT1080NT lethal 0%, HT1080 IDH1KD tx -19%, TDP1 cell CPT inconclusive and IL1B secr inh -5.
For COc1cc(NC(=O)c2cccc3c(-c4cnn(C)c4)coc23)cc(OC)c1OC the results were DT40 TDP1 no CPT 3.3µM*, HT1080NT lethal inconclusive, HT1080 IDH1KD tx inconclusive, TDP1 cell CPT 4.6µM* and IL1B secr inh -75*.
`O=C1OC(CN2CCOCC2)CN1/N=C/c1ccc([N+](=O)[O-])o1` (stereo not given) gave DT40 TDP1 no CPT -25%[21.1 µM] and TDP1 cell CPT -25%[21.1 µM].
For COC(=O)c1ccc(NC(=O)CSc2ccc(-c3cccs3)nn2)cc1 the results were DT40 TDP1 no CPT -15% and TDP1 cell CPT -18%.
Screening O=C(C[n+]1ccc2ccccc2c1)c1ccc(NC(=O)c2ccccc2)cc1 returned ELG1 DNA repair inconclusive, DT40 TDP1 no CPT 7.3µM*, HT1080NT lethal -13%, HT1080 IDH1KD tx -17%, TDP1 cell CPT 5.8µM* and IL1B secr inh inconclusive.
`COC(=O)c1sccc1-c1ccc(C(=O)Nc2cccc(Cl)c2)o1` gave ELG1 DNA repair inconclusive, DT40 TDP1 no CPT 23µM*, HT1080NT lethal -6%, HT1080 IDH1KD tx -7%, TDP1 cell CPT inconclusive and IL1B secr inh 11.
COc1ccc(CNC(=O)C(C)OC(=O)CCN2C(=O)C3CC=CCC3C2=O)cc1 (stereo not given) was read as ELG1 DNA repair 21%, DT40 TDP1 no CPT -2%, HT1080NT lethal 8%, HT1080 IDH1KD tx 8%, TDP1 cell CPT 3% and IL1B secr inh 3.
CCOc1ccc(C(=O)Nc2ccc(C(=O)OCc3cc(=O)n4ccsc4n3)cc2)cc1 was read as DT40 TDP1 no CPT -13% and TDP1 cell CPT 0%.
Screening CCSc1nc2ccccc2n1Cc1ccccc1F returned ELG1 DNA repair 26%, DT40 TDP1 no CPT inconclusive, HT1080NT lethal -4%, HT1080 IDH1KD tx -8%, TDP1 cell CPT -23% and IL1B secr inh -15.
`CCCC1NC(=O)c2cc3ccccc3cc2-n2c1nc1ccc(C)cc1c2=O` (stereo not given) gave DT40 TDP1 no CPT 18µM*, HT1080NT lethal 7%, HT1080 IDH1KD tx 2%, TDP1 cell CPT inconclusive and IL1B secr inh 2.
Screening Cc1ccc(S(=O)(=O)NNC(=O)Nc2ccc(C)c(C)c2)c(C)c1 returned ELG1 DNA repair 9%, DT40 TDP1 no CPT inconclusive, HT1080NT lethal -2%, HT1080 IDH1KD tx 11%, TDP1 cell CPT inconclusive and IL1B secr inh 31.
Cc1ccc(-c2onc(C)c2C)cc1S(=O)(=O)NC1CCCCC1 was read as DT40 TDP1 no CPT 26µM* and TDP1 cell CPT inconclusive.
`COc1ccc(-c2ccc(C(=O)NCc3ccc(C(F)(F)F)cc3)c3occc23)c(C)c1` gave DT40 TDP1 no CPT 16µM*, HT1080NT lethal inconclusive, HT1080 IDH1KD tx inconclusive, TDP1 cell CPT 18µM* and IL1B secr inh -22.
For CCOc1ccc(-n2c(N)c(-c3nc4ccccc4n3C)c3nc4ccccc4nc32)cc1 the results were ELG1 DNA repair -18%, DT40 TDP1 no CPT inconclusive, HT1080NT lethal 1%, HT1080 IDH1KD tx 7%, TDP1 cell CPT inconclusive and IL1B secr inh 58.
COc1ccc(CNC(=O)C2(CC3CC(c4ccccc4)=NO3)CCN(C(=O)C3(C)CC3)CC2)cc1 (stereo not given) was read as DT40 TDP1 no CPT -22%, HT1080NT lethal 0%, HT1080 IDH1KD tx 3%, TDP1 cell CPT inconclusive and IL1B secr inh -17.
For C=CCC[C@H](Cc1ccc(F)cc1)C(=O)OC[C@@H](Cc1c[nH]c2ccccc12)NC(=O)[C@@H](CC=C)CC(=O)N[C@@H](CO)Cc1ccccc1 the results were ELG1 DNA repair 2%, DT40 TDP1 no CPT 23µM*, HT1080NT lethal inconclusive, HT1080 IDH1KD tx inconclusive, TDP1 cell CPT inconclusive and IL1B secr inh -30.
For C/C(=N\OCC(=O)OC(C)C(=O)Nc1ccc(C(N)=O)cc1)c1ccc2c(c1)OCO2 (stereo not given) the results were ELG1 DNA repair 11%, DT40 TDP1 no CPT -18%, HT1080NT lethal -2%, HT1080 IDH1KD tx -2%, TDP1 cell CPT -19% and IL1B secr inh 1.
For O=C(Nc1ccc(NC(=O)c2ccco2)c(Cl)c1)c1ccccc1 the results were ELG1 DNA repair 4%, DT40 TDP1 no CPT 23µM*, HT1080NT lethal 2%, HT1080 IDH1KD tx 14%, TDP1 cell CPT inconclusive and IL1B secr inh inconclusive.
`O=C(Nc1ccncc1)c1ccc(Cl)c(S(=O)(=O)N2CCCCC2)c1` gave ELG1 DNA repair inconclusive, DT40 TDP1 no CPT 16µM*, HT1080NT lethal inconclusive, HT1080 IDH1KD tx 8.2µM*, TDP1 cell CPT 13µM* and IL1B secr inh -11.
COc1ccc(-c2nc(SC(C)C(=O)NCC3CCCO3)n[nH]2)cc1 (stereo not given) was read as ELG1 DNA repair -11%, DT40 TDP1 no CPT 9.2µM*, HT1080NT lethal inconclusive, HT1080 IDH1KD tx inconclusive, TDP1 cell CPT 8.2µM* and IL1B secr inh 38.
For O=C(NCCc1ccccn1)c1cnn(-c2ncc3c(n2)-c2ccccc2CC3)c1C1CC1 the results were DT40 TDP1 no CPT inconclusive and TDP1 cell CPT -13%[9.04 µM].
`CCOc1ccc(CNC(=O)c2ccc3c(c2)sc2nc(-c4ccccc4)cn23)cc1` gave DT40 TDP1 no CPT -13% and TDP1 cell CPT -17%.
